From PubChem BioAssay
AmpC detergent: inhibitors of E. coli AmpC beta-lactamase with detergent; P00811; actives 0.041% (n = 370,000); Potency, µM (highest dose often 114 µM), for the others: at the top dose activity change, negative = inhibition, hits mostly inhibitors; AmpC hydrolysis of nitrocefin, absorbance 480 nm, 0.01% Triton;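 further: potency means the concentration at half of the fitted maximal effect; 0% = no-compound wells and -100% = no-enzyme wells; nearly all actives have a fitted effect of over 25% in size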
Target sequence (P00811 whole entry, looked up): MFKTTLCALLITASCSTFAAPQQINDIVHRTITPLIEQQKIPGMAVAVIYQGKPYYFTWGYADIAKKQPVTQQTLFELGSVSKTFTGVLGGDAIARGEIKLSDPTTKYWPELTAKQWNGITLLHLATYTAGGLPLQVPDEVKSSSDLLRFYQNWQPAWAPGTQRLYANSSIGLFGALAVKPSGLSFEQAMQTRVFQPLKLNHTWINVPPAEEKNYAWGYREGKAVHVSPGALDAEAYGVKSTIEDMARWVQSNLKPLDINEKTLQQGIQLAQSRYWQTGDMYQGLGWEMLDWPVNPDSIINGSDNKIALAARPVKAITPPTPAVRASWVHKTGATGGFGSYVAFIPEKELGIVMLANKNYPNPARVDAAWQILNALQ
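AmpC (5.3 nM in the dispensed reagent) in 20 mM phosphate pH 7.0 with 0.01% (detergent screen) or 0.0001% Triton X-100 was preincubated with compounds for 15 min at room temperature. Nitrocefin was then added from an 800 uM solution, and hydrolysis was followed at 480 nm.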
AmpC no deterg: blocks E. coli AmpC beta-lactamase in detergent-free assay; Potency, µM (top dose mostly 57.1 µM), without a hit: top-dose activity change, negative = inhibition, actives largely listed as inhibitors; actives 0.52% (n = 330,000); P00811; AmpC nitrocefin hydrolysis, absorbance 480 nm, 0.0001% Triton;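 further: potency means the concentration at half of the fitted maximal effect; plate controls were no compound for no effect and no enzyme for full effect; nearly all actives have a fitted effect of over 20% in size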
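AmpC (5.3 nM in the dispensed reagent) in 20 mM phosphate pH 7.0 with 0.01% (detergent screen) or 0.0001% Triton X-100 was preincubated with compounds for 15 min at room temperature. Nitrocefin was then added from an 800 uM solution, and hydrolysis was followed at 480 nm.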
Shiga toxin inh: Shiga toxin inhibition | Vero cells, Shiga toxin protein synthesis inhibition reporter | inhibition, % at 38.7 µM | actives 9.2% (n = 290,000); in the data active means inhibition mostly above about 28%, no sharp cut-off; inactive means mostly below about 43%; further: 0% is about no effect
Cycloheximide cs: counter-screen hit for Shiga toxin inhibitors, cycloheximide; max response, %; cell reporter, cycloheximide protein synthesis inhibition counterscreen; actives 12% (n = 300,000); in the data active means max response mostly above about 13%, no sharp cut-off; inactive means mostly below about 14%; further: read at 38.3 µM for the half of the compounds with a filed dose; 0% is about no effect
NS1 function inh: inhibitors of influenza NS1 protein function. actives 0.4% (n = 270,000). Potency, µM (titrated, usually from 46.1 µM), without a hit: top-dose activity, positive = more growth; calls by dose curve; further: potency means the concentration at half of the fitted maximal effect; actives are rising curves; nearly all actives have a fitted effect of over 50% in size
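Growth recovery, yeast-based: influenza A NS1 expressed in S. cerevisiae causes slow growth, and suppressors are detected by OD600. The parent strain without NS1 is used as positive control.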
Starred values were filed as active, the others as inactive; [ ] = another dose, or the depositor's remark. This is one part of a sample in which hits are shown more often than they occur. Unless noted, the call rests on the fitted dose curve; in most records, active means well fitted curve in the direction sought with a large enough effect; inconclusive means small, poorly fitted or top-dose-only effect, or another doubt; inactive means no such curve, though single readings can be large; an effect the other way counts as inactive or inconclusive.

COC(=O)C(Cc1ccc(OC(=O)c2ccc(C)cc2)cc1)N1Cc2ccccc2C1=O (stereo not drawn) was read as AmpC detergent 3.9%, AmpC no deterg 73.3%, Shiga toxin inh 89.4*, Cycloheximide cs 57.1* and NS1 function inh 7.5%.
Cc1ccc(Cl)cc1N1CCN(C(=O)COCc2cc(-c3ccc4c(c3)OCO4)on2)CC1 was read as AmpC detergent 3.3%.
For CC(C)n1c(NCc2cc(Cl)ccc2O)nc2ccccc21 the results were AmpC detergent -13.1%, AmpC no deterg -34.7%, Shiga toxin inh -19.2, Cycloheximide cs -9.7 and NS1 function inh -32.6%.
`CC(/C=N/NC(=O)c1ccncc1)=C\c1ccc(C(C)C)cc1` gave AmpC detergent -0.6%, AmpC no deterg -0.4%, Shiga toxin inh 128.0*, Cycloheximide cs 52.4* and NS1 function inh -23.9%.
N#CC1=C(S)N(c2ccc(F)cc2)C2(CCCCC2)NC1=O was read as AmpC detergent 4.5%, AmpC no deterg -1.5%[2.29 µM], Shiga toxin inh -5.2, Cycloheximide cs -0.7 and NS1 function inh 10.1%.
For COc1ccc2cc(OC)c(C(=O)N3CCOCC3)cc2c1 the results were AmpC detergent -0.2%, AmpC no deterg -3.4%, Shiga toxin inh -29.5, Cycloheximide cs -2.4 and NS1 function inh 1.3%.
Screening O=C(C1CCCCC1)N(Cc1cccnc1)c1nc2c(F)cccc2s1 returned AmpC detergent -3.5%.
For COC(=O)c1ccc(NC(=O)C(OC)c2ccccc2)cc1 (stereo not drawn) the results were AmpC detergent 1.4%, AmpC no deterg -8.7%, Shiga toxin inh 21.6, Cycloheximide cs 16.8* and NS1 function inh 2.5%.
CC1(C)CC(=O)c2cc(C(=O)Nc3ccc(Br)cc3)c(=O)n(-c3ccc(Cl)cc3)c2C1 was read as AmpC detergent 13.4%.
For COc1cc(OC)cc(C(=O)Nc2ccc3c(c2)N(C2CCCC2)C(=O)c2ccccc2S3)c1 the results were AmpC detergent -0.7%.
Screening CC(C)CN(C(=O)COC(=O)c1ccc2c(c1)OCO2)c1c(N)n(Cc2ccccc2)c(=O)[nH]c1=O returned AmpC detergent -6.6% and AmpC no deterg -51.5%.
`O=C(Nc1c[nH]c2c(Cl)cccc2c1=O)N1CCN(c2ccccn2)CC1` gave AmpC detergent -17.6%, AmpC no deterg -20.6%, Shiga toxin inh 28.1, Cycloheximide cs 15.6* and NS1 function inh -2.5%.
COc1ccc(N2CCN(S(=O)(=O)CCNC(=O)Cc3ccc(OC)c(OC)c3)CC2)cc1 was read as AmpC detergent -7.0%.
Screening O=S(=O)(c1ccc(Nc2ccc(-c3ccc4c(c3)OCCO4)nn2)cc1)N1CCCC1 returned AmpC detergent -5.7%, AmpC no deterg -25.2%, Shiga toxin inh 35.5, Cycloheximide cs 54.2* and NS1 function inh 13.2%.
Screening Cc1ccc(-c2nn3c(-c4ccc(C)cc4)nnc3c3ccccc23)cc1 returned AmpC detergent 2.5%.
For CC(C)c1ccc(-c2nnc(N)s2)cc1 the results were AmpC detergent -1.4%, AmpC no deterg -33.3%, Shiga toxin inh 53.5*, Cycloheximide cs 65.9* and NS1 function inh -20.1%.
`COc1ccc(C(=O)Nc2cccc(OC(=O)c3ccco3)c2)cc1` gave AmpC detergent -2.9%, AmpC no deterg -17.6%, Shiga toxin inh 44.5, Cycloheximide cs 19.9* and NS1 function inh -12.5%.
`COC(=O)c1c(-c2cccnc2)csc1NC(=O)c1ccc2c(c1)OCO2` gave AmpC detergent inconclusive, AmpC no deterg -9.2%, Shiga toxin inh 69.9*, Cycloheximide cs 37.2* and NS1 function inh 10.7%.
Screening O=C(Nc1nnc(CCc2ccccc2)s1)c1ccccc1 returned AmpC detergent 4.3%, AmpC no deterg -8.5%, Shiga toxin inh 46.0*, Cycloheximide cs 14.5* and NS1 function inh -39.3%.
Screening O=C(Nc1ccc(F)c(Cl)c1)N1CCCCCC1 returned AmpC detergent -1.5%, AmpC no deterg -19.3%, Shiga toxin inh 52.2*, Cycloheximide cs 25.6* and NS1 function inh -25.0%.
`NC1CCN(c2cccc(Cl)n2)CC1` gave NS1 function inh -8.7%.
`Cc1nc2cc(-c3cccc(F)c3)nn2c(C)c1CCC(=O)Nc1ccccc1C(N)=O` gave AmpC detergent -9.1%.
COc1ccc(NC(=S)NC2CCCCC2)c(OC)c1 was read as AmpC detergent inconclusive, AmpC no deterg -44.5%[11.4 µM], Shiga toxin inh -2.0 and Cycloheximide cs -0.5.
For CCOc1cc(/C=N\NC(=O)c2c(C)nc3ccccn23)ccc1O the results were AmpC detergent inconclusive, AmpC no deterg -15.7%, Cycloheximide cs 13.2* and NS1 function inh 3.5%.
Screening Cc1ccc(NC(=O)c2ccccc2-c2ccccc2C(=O)O)cc1 returned AmpC detergent -4.8%, AmpC no deterg -25.4%, Shiga toxin inh -3.6, Cycloheximide cs -3.9 and NS1 function inh 3.1%.
N#CCCCCN1CCCC1 was read as AmpC detergent -7.7%, AmpC no deterg -12.4%, Shiga toxin inh 17.9, Cycloheximide cs -5.6 and NS1 function inh 3.3%.
COc1ccc(C(=O)O/N=C(\N)c2ccc(OC)c(OC)c2)c(OC)c1 was read as AmpC detergent -6.7%, AmpC no deterg 60.7%, Shiga toxin inh 92.7*, Cycloheximide cs 48.4* and NS1 function inh -7.9%.
`CC(C)(C)c1ccc(C(=O)C2CCCN(Cc3ccon3)C2)cc1` (stereo not drawn) gave AmpC detergent -2.3%, AmpC no deterg 37.1%, Shiga toxin inh 32.6*, Cycloheximide cs 21.6* and NS1 function inh -2.3%.
For COC(=O)c1ccccc1NC(=O)c1cccc(NC(=O)c2ccc(Br)o2)c1C the results were AmpC detergent -6.6%, AmpC no deterg -7.1%, Shiga toxin inh 10.2, Cycloheximide cs -1.7 and NS1 function inh -88.9%.
O=C(N=Nc1c(O)n(Cc2ccccc2)c2ccccc12)c1cc2ccccc2cc1O was read as AmpC detergent -6.1%, AmpC no deterg -28.5%, Shiga toxin inh 21.6, Cycloheximide cs 16.1* and NS1 function inh 7.1%.
`CS(=O)(=O)c1ccc2nc(NC(=O)c3ccccc3Cl)sc2c1` gave AmpC detergent -9.6%, AmpC no deterg -13.1%, Shiga toxin inh 59.2*, Cycloheximide cs 15.4* and NS1 function inh 16.2%.
Screening Cc1ccc(NC(=O)c2noc3c2CCc2ccccc2-3)cc1 returned AmpC detergent 2.0%, AmpC no deterg -26.1%, Shiga toxin inh 47.5*, Cycloheximide cs 34.4* and NS1 function inh -5.7%.
